The values below come from PubChem BioAssay.

Assay [1] deals with PRMT1 (protein arginine N-methyltransferase 1). Put plainly: PRMT1 binders on small-molecule microarrays, primary screen, biochemical, small-molecule microarray, 635 nm fluorescence (AID 1088).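 Further: binding of Prmt1 protein to compounds spotted on small-molecule microarray slides.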 The following applies: small-molecule microarray binding, higher = more signal.
Assay [2] is described as follows: yeast growth modulation, basal conditions, primary screen, YJM789 clinical isolate, OD600, 24 h (AID 1089).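 Further: growth of clinical yeast isolate S. cerevisiae YJM 789 seeded 1000 cells per well; test concentration not given here.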 The following applies: S. cerevisiae YJM789 growth, higher = more signal, called active from +8 up or from −8 down.
Assay [3] is described as follows: fission yeast growth modulation, primary screen, strain 972, OD600, 24 h, no modulator (AID 1090).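 Further: basal condition with compound alone and no growth modifier present; test concentration not given here.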 The following applies: S. pombe 972 growth, higher = more signal, called active from +8 up or from −8 down.
Assay [4] is described as follows: S. cerevisiae growth modulation with rapamycin, primary screen, strain BY4716, OD600, 96 h (AID 1091). Further: test concentration not given here. The following applies: higher = more signal, called active from +8 up or from −8 down.
Assay [5] deals with Torsin-1A-interacting protein 2 (Homo sapiens) (UniProt Q8NFQ8). Description: LULL1 binders on small-molecule microarray, primary screen, cell lysate, human LULL1 lysate, 635/667 nm fluorescence (AID 1092).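 Further: probe is lysate of COS7 cells overexpressing human LULL1; score merges per-feature 667 nm fluorescence with signal-to-noise.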 The following applies: hLULL1 lysate binding, 635 nm fluorescence, higher = more signal.
Chain of Torsin-1A-interacting protein 2 (Homo sapiens) (Q8NFQ8 whole entry, looked up): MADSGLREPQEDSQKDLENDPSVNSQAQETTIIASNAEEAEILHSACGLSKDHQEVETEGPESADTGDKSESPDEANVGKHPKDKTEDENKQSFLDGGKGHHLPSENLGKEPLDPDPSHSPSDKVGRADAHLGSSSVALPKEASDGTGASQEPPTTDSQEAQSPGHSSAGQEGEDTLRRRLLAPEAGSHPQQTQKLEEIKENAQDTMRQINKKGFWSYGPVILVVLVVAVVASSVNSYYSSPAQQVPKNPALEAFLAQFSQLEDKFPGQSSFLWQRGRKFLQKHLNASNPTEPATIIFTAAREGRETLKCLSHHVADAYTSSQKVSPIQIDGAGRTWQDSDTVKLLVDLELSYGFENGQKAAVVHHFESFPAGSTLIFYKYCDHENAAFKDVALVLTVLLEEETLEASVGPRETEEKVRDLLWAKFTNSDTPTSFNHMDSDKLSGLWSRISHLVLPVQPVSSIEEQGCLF
A short description of assay [6]: E. coli growth modulation, two-sided OD650, primary screen, E. coli filamentation project, strain DRC41, 24 h (AID 1093).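 Further: MC1000 strain lacking acrAB efflux and sulA so SOS filamentation is blocked; test concentration not given here.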 The following applies: OD650, 24 h, higher = more signal, called active from +8 up or from −8 down.
Assay [7] can be described thus: small-molecule microarray binders of probe aLefty2, primary screen, biochemical, biotinylated probe, 635/667 nm fluorescence (AID 1094).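 Further: score merges spot fluorescence near 667 nm with spot signal-to-noise ratio.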 The following applies: higher = more signal.
The subject of assay [8] is Noggin (protein binding on small-molecule microarray). Put plainly: Noggin binders on small-molecule microarray, primary screen, biochemical, 635/667 nm fluorescence (AID 1095).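 Further: score merges 667 nm feature fluorescence with signal to noise over triplicate slides.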 The following applies: 635 nm fluorescence, higher = more signal.
Assay [9] concerns the target Neurogenic locus notch homolog protein 3 (Homo sapiens) (UniProt Q9UM47). Put plainly: NOTCH3 binders on small-molecule microarray, primary screen, biochemical, 635/667 nm fluorescence (AID 1096). The following applies: NOTCH3 binding, 635 nm fluorescence, higher = more signal.
The nature of assay [10]: small-molecule microarray binders of probe aEGFR, primary screen, biochemical, biotinylated probe, 635/667 nm fluorescence (AID 1097).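 Further: probe is a biotinylated anti-EGFR antibody binding compounds printed on slides; score combines fluorescence near 667 nm and signal to noise of each spot.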 The following applies: higher = more signal.
Assay [11] deals with Plasmodium falciparum Sir2 (PF13_0152, Sir2A). Description: pfSir2 binders on small-molecule microarrays, primary screen, biochemical, small-molecule microarray, 635 nm fluorescence (AID 1098).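 Further: score merges spot fluorescence intensity with its signal-to-noise ratio.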 The following applies: small-molecule microarray binding, fluorescence 635 nm; higher = more signal.
Assay [12] in a line: small-molecule microarray binders of probe aDKK1, primary screen, biochemical, biotinylated probe, 635/667 nm fluorescence (AID 1099).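 Further: score merges 667nm spot fluorescence with signal to noise across triplicate slides; reference of the scale not given here.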 The following applies: higher = more signal.
Assay [13] can be described thus: small-molecule microarray binders of probe aCHRDL2, primary screen, biochemical, biotinylated probe, 635/667 nm fluorescence (AID 1100). The following applies: higher = more signal.
A short description of assay [14]: splicing luciferase reporter signal modulators, primary screen, spliceosome inhibition project, cell-based, HEK293, splice +/- reporter (AID 1101).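 Further: HEK293 cells carrying a splicing-competent luciferase reporter gene; test concentration not given here.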 The following applies: luminescence, 24 h, higher = more signal, called active from +8 up or from −8 down.
In assay [15] the target is Fibroblast growth factor 10 (Homo sapiens) (UniProt O15520). Put plainly: FGF10 binders on small-molecule microarrays, primary screen, biochemical, small-molecule microarray, 635 nm fluorescence (AID 1102). The following applies: FGF10 binding, fluorescence 635 nm, higher = more signal.
Chain of Fibroblast growth factor 10 (Homo sapiens) (O15520 whole entry, looked up): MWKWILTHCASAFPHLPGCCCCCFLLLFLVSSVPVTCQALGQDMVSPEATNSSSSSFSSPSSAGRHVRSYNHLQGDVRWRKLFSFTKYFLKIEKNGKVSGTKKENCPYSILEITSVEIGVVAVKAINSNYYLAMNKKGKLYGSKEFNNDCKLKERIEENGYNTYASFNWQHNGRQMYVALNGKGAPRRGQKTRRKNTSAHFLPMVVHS
For assay [16], the system named is glycogen synthase kinase-3 (GSK3A per assay name; protocol says GSK3B). Description: GSK3 binders on small-molecule microarrays, primary screen, biochemical, small-molecule microarray, 635 nm fluorescence, GSK3A (AID 1103). Further: the record names both GSK3A and GSK3B. The following applies: small-molecule microarray binding, fluorescence 635 nm; higher = more signal.
The target of assay [17] is Epidermal growth factor receptor (Homo sapiens) (UniProt P00533). Description: EGFR binders on small-molecule microarrays, primary screen, biochemical, small-molecule microarray, 635 nm fluorescence (AID 1104).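 Further: score merges 667 nm emission intensity with spot signal to noise over triplicate slides.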 The following applies: EGFR binding, higher = more signal.
Chain of Epidermal growth factor receptor (Homo sapiens) (P00533 whole entry, looked up): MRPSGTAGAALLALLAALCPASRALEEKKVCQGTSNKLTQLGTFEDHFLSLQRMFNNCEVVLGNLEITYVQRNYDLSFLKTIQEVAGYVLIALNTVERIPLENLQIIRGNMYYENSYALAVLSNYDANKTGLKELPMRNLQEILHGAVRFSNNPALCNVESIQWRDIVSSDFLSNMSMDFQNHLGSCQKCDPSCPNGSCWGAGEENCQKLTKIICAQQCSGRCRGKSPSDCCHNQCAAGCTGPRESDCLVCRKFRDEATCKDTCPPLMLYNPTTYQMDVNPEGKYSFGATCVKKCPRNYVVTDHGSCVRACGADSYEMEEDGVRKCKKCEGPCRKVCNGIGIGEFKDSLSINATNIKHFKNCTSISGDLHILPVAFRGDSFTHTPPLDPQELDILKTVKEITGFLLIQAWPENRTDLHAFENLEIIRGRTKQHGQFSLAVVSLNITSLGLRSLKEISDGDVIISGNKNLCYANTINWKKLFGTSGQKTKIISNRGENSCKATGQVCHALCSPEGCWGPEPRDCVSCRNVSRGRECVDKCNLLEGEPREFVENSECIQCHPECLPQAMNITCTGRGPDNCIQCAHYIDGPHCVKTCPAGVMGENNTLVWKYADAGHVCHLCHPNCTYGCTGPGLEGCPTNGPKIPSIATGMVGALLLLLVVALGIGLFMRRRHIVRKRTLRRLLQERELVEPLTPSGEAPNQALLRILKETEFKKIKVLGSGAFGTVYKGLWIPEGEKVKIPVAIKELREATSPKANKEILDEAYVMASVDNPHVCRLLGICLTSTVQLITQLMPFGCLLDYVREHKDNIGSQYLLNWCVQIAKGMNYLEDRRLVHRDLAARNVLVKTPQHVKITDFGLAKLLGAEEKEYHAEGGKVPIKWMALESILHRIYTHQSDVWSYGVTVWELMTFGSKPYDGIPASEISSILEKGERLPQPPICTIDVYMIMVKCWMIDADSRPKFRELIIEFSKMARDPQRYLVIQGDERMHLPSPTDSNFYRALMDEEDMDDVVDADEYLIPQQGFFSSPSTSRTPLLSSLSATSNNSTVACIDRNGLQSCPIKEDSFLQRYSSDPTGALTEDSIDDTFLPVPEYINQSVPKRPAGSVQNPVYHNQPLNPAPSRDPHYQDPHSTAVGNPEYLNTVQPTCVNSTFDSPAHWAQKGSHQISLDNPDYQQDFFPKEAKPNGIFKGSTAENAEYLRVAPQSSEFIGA
Assay [18] addresses Follistatin-related protein 3 (Homo sapiens) (UniProt O95633). Put plainly: FSTL3 binders on small-molecule microarrays, primary screen, biochemical, small-molecule microarray, 635 nm fluorescence (AID 1105).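 Further: score merges emission near 667 nm and signal to noise per printed spot across three slides.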 The following applies: FSTL3 binding, higher = more signal.
In assay [19] the target is Dickkopf-related protein 1 (Homo sapiens) (UniProt O94907). Description: DKK1 binders on small-molecule microarrays, primary screen, biochemical, small-molecule microarray, 635 nm fluorescence scan (AID 1106).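 Further: score merges emission near 667 nm with signal to noise over three replicate slides.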 The following applies: DKK1 binding, higher = more signal.
Chain of Dickkopf-related protein 1 (Homo sapiens) (O94907 whole entry, looked up): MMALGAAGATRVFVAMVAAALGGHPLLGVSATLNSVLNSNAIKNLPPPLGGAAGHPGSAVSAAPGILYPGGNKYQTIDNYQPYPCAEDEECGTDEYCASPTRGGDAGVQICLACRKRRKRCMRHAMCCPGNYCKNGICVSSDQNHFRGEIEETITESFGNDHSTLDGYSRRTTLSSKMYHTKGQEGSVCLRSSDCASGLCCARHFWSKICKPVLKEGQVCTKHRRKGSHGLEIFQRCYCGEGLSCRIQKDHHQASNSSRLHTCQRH
For assay [20], the system named is Inhibin beta A chain (activin A). Description: INHBA (activin A) binders on microarrays, primary screen, biochemical, small-molecule microarray, 635 nm fluorescence scan (AID 1107).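 Further: mouse activin A protein probed at 4.33 µg/mL on printed slides; score merges bound-protein fluorescence near 667 nm with spot signal-to-noise.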 The following applies: small-molecule microarray binding, higher = more signal.

Each structure is given as a SMILES string. Active and inactive are the calls of the source.

Chain of Follistatin-related protein 3 (Homo sapiens) (O95633 whole entry, looked up): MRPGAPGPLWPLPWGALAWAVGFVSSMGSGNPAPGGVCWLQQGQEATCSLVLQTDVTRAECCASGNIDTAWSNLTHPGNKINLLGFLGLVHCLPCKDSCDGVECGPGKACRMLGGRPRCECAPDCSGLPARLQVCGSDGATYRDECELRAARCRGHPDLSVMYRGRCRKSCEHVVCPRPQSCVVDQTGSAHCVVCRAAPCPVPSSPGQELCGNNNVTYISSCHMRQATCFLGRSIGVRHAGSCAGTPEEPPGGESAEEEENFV
Chain of Neurogenic locus notch homolog protein 3 (Homo sapiens) (Q9UM47 whole entry, looked up): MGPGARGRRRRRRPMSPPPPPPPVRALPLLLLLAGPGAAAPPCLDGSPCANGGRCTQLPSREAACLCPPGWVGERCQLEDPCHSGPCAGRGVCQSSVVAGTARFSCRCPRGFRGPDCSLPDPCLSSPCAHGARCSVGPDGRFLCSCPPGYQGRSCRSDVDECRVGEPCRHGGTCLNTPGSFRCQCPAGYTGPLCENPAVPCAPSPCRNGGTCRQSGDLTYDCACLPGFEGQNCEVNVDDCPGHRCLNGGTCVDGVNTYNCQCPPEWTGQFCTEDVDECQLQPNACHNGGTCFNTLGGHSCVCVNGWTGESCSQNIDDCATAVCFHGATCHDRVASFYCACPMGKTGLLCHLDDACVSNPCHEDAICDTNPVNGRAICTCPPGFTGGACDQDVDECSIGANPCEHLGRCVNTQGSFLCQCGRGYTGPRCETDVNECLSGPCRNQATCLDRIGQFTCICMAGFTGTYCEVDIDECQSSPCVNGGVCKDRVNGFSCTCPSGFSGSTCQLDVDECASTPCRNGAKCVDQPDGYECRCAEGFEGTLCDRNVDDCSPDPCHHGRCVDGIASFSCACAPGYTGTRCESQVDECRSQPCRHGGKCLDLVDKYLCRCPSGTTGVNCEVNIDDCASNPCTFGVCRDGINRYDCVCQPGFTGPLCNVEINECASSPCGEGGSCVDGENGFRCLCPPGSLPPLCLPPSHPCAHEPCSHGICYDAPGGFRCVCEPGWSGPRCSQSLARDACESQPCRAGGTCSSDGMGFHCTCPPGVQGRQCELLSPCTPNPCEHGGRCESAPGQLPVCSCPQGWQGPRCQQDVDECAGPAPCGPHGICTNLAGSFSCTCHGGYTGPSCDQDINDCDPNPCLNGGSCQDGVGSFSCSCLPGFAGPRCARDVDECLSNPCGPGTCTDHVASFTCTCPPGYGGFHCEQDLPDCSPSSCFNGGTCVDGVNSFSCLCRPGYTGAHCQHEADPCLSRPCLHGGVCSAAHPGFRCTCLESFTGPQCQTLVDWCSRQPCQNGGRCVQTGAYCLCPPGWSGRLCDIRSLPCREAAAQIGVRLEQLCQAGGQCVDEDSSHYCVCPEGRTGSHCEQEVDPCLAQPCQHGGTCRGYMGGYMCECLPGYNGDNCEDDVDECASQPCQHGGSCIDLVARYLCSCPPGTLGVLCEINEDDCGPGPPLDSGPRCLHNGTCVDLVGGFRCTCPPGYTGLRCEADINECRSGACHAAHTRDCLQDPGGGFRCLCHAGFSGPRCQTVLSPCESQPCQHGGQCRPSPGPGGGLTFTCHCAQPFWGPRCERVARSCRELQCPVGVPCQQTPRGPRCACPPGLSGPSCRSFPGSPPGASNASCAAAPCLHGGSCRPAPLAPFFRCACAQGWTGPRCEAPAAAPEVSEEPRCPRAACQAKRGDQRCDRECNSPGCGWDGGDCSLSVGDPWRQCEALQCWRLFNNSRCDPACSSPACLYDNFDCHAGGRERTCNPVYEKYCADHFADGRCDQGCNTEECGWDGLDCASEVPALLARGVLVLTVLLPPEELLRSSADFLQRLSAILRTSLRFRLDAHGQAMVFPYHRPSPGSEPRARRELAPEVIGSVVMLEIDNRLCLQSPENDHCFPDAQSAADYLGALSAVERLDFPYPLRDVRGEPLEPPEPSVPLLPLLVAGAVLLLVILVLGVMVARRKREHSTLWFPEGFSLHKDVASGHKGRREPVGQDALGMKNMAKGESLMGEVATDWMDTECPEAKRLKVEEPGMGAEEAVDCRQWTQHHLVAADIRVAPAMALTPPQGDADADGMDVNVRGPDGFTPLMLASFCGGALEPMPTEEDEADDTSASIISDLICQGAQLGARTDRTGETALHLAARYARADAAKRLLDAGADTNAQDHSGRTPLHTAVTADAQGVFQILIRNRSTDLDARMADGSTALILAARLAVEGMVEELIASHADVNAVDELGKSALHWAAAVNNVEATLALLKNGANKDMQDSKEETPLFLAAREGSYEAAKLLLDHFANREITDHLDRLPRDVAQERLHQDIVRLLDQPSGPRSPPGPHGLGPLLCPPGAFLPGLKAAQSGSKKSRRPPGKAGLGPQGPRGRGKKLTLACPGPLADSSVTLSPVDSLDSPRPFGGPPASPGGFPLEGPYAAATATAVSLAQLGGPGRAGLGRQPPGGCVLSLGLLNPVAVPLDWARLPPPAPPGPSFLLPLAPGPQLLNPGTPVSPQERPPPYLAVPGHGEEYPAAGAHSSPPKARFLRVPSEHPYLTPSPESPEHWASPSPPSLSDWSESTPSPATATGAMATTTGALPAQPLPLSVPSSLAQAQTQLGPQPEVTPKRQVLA

`C=CCNC(=O)[C@H]1[C@@H]2C(=O)O[C@@H](c3ccccc3)[C@@H](c3ccccc3)N2[C@@H](c2ccccc2OCCO)[C@]12C(=O)N(C(=O)OCCOC)c1ccc(C#CC3=CCCCC3)cc12`: the composite z-score in [1] is 1.55; in [5], 2.38; in assay [7], 0.304; in assay [8], 0.843; in assay [9], 1.05; in assay [10] it was 0.34. Also, the composite z-score stood at 1.39 in [11]; 0.683 in assay [12]; 0.521 in assay [13]; 0.996 in assay [15]; 1.22 in assay [16]; 0.69 in assay [17]. Further, the composite z-score stood at 1.32 in assay [18], 1.11 in [19] and 1.41 in [20]. For the same molecule, the z-score was 1.85 (inactive) in [2]; -1.02 (inactive) in assay [3]; 4.29 (inactive) in assay [4]; 1.23 (inactive) in assay [6]; -1.85 (inactive) in assay [14].

Consider `CN(C)CCCCNC(=O)[C@H]1C[C@H]2C(=O)N[C@@H](CCCCN(C)C)C(=O)N2[C@H]1c1cccc(OCCO)c1`, for which the composite z-score was 1.53 in assay [1]; 2.74 in assay [5]; -0.0474 in assay [7]; 1.38 in assay [8]; 0.993 in [9]; -0.219 in assay [10]. Besides, the composite z-score in assay [11] was 1.12; in assay [12], -0.199; in assay [13], -0.434; in assay [15] it was 1.21; in assay [16] it was 1.29; in assay [17] it was 0.514. The composite z-score in [18] is 1.11; in assay [19], 0.418; in assay [20] it was 0.0714. Further, the z-score in assay [2] is 0.328 (inactive); in assay [3] it was 1.22 (inactive); in [4], -0.378 (inactive); in assay [6] it was -0.0359 (inactive); in [14], -0.404 (inactive).

As for `COCCOC(=O)N1C(=O)[C@@]2(c3cc(C#CC4(O)CCCCCC4)ccc31)[C@H](C(N)=O)[C@H]1C(=O)O[C@H](c3ccccc3)[C@H](c3ccccc3)N1[C@@H]2c1ccccc1OCCO`, the composite z-score in assay [1] was 1.54; in [5], 2.49; in assay [7] it was -0.484; in [8], 1.09; in assay [9] it was 1.08; in assay [10] it was 0.445. Besides, the composite z-score in assay [11] was 1.28; in assay [12], 0.919; in assay [13], -0.423; in [15], 1.15; in assay [16], 1.3; in [17], 0.639. Besides, the results for the composite z-score in assay [18], in [19] and in assay [20] were 1.16, 0.974 and -0.505, respectively. Besides, the z-score in assay [2] is 1.53 (inactive); in [3], -0.0153 (inactive); in assay [4] it was 4.1 (inactive); in [6], 0.58 (inactive); in [14], -1.96 (inactive).

Take `CCCCN1CC=CC23O[C@@H]4C=CCOC(=O)[C@@H]4[C@H]2C(=O)N(CCCO)[C@@H]3C1=O` (stereo not given in full): the composite z-score in [1] is 0.412; in [5], 2.41; in assay [7], -0.145; in assay [8], -0.957; in assay [9], -0.366; in assay [10] it was -0.285. Moreover, the composite z-score is 1.24 in assay [11]; -0.159 in assay [12]; 0.48 in assay [13]; -0.816 in assay [15]; -1.16 in assay [16]; -0.953 in assay [17]. Also, the composite z-score in assay [18] is -1.18; in assay [19] it was -1.05; in assay [20] it was 0.396. Moreover, the z-score in [2] is 0.228 (inactive); in [3], -0.399 (inactive); in assay [4] it was -0.191 (inactive); in assay [6], 1.42 (inactive); in [14], -1.32 (inactive).

For the molecule `O=C1NC(=O)C2C1C=CC(C(O)c1ccc(Br)cc1)N2Nc1ccccn1` (stereo not given), the composite z-score in [1] was determined as 0.215; in assay [5] it was 1.18; in [7], 0.119; in assay [8], 0.248; in assay [9], 0.63; in [10], 0.315. Also, the composite z-score in assay [11] stood at 0.246; in [12], 0.71; in [13], 0.662; in [15] it was 0.557; in [16] it was 0.389; in [17], 0.12. In addition, the results for the composite z-score in assay [18], in [19] and in [20] were 0.28, 1.27 and 1.37, respectively. For the same molecule, the z-score was -1.26 (inactive) in [2]; 0.61 (inactive) in [3]; -0.683 (inactive) in [4]; -0.931 (inactive) in assay [6]; -0.141 (inactive) in assay [14].
